# Laboratory results taken from the supplement of paper PMC6555819.
# Columns and labels:
# Test in all cases: PBM binding z-score (relative to random genomic background probes); higher = stronger binding; sequences stand for … in GC…GCGATTGACAGCGTAGAATGAAGG
# [1] = test system: RARb homodimer (NR concentration 270 nM)
# Method in brief: (§1)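 For binding z-scores, the reference was random background probes on custom Agilent 4×180K protein-binding microarrays. These arrays were incubated 1 h with ligand-free nuclear receptor dimers in PBS pH 7.4, 2% milk, 0.02% Triton X-100, 1 mM DTT, 0.2 mg/mL BSA and 0.4 mg/ml salmon testes DNA. Fluorescence was scanned after antibody detection of each partner (one per run) and regression-normalized.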
# [2] = test system: RARg:RXRa (NR concentration 270 nM, RXRa partner concentration 90 nM)
# Method in brief: as §1
# [3] = test system: RARg homodimer (NR concentration 270 nM)
# Method in brief: as §1
# [4] = test system: RXRa DBDmut IVT, anti-RXR (DBD mutation: RXRa K156A/R161A, NR concentration 90 nM)
# Method in brief: as §1
# [5] = test system: RXRa homodimer (NR concentration 180 nM)
# Method in brief: as §1
# [6] = test system: THRa:RXRa (NR concentration 90 nM, RXRa partner concentration 90 nM)
# Method in brief: as §1
# [7] = test system: THRa homodimer (NR concentration 90 nM)
# Method in brief: as §1
# [8] = test system: VDR:RXRa (NR concentration 270 nM, RXRa partner concentration 90 nM)
# Method in brief: as §1
# [9] = test system: VDR homodimer (NR concentration 270 nM)
# Method in brief: as §1
Sequence,PBM binding z-score [1],PBM binding z-score [2],PBM binding z-score [3],PBM binding z-score [4],PBM binding z-score [5],PBM binding z-score [6],PBM binding z-score [7],PBM binding z-score [8],PBM binding z-score [9]
CCGAGTAGGTTACGAGGGGGCACTCAGTGCGAAT,2.29,3.19,2.39,0.868,2.17,3.74,0.205,4.68,2.68
ATATGTAGGTTAGGGTCATTCCGAAAGTAGGGAA,3.13,3.89,2.85,2.61,5.22,4.18,3.01,4.54,3.59
ATATGTAGGTTAGGGTCATCCAGAAAGTAGGGAA,3.38,4.31,3.5,2.19,5.6,4.15,3.73,4.46,3.58
CCGGGTAGGTTACGAGGGGGCATTCAGTGCGAAT,2.2,3.26,2.22,0.966,2.35,3.94,0.875,5.31,2.55
ACTAGTTGGTAAGCTGAGGTCACACACAATTCGG,4.01,3.45,2.93,1.25,3.57,4.52,5.19,3.71,3.29
TCGAGTAGGTTACGCGGGCATTCAGGGATGAAGA,0.619,0.799,0.653,-0.0929,0.864,0.97,-0.444,-0.157,-0.617
CCGAGTAGGTTAAGAGGGGGCATTCAGTGCGAAT,2.25,2.76,2.49,2.04,1.76,3.73,0.843,5.44,4.02
ATACCAAGGTGATCGTGAGTTCGTTGATACTAAC,0.465,0.682,0.338,1.2,0.456,1.58,0.74,4.08,4.63
CGAACTAGGTCAAATGACAGTGAAAGGCGACGTA,2.7,4.37,4.97,2.03,3.11,2.6,0.29,1.63,0.337
ACTAACAGGCCAAGGGTCACTCAAGATTAGTCCG,4.08,4.46,4.16,1.23,4.7,2.9,0.619,3.07,1.46
CCGAGTAGGTTACGAGGGGGCATTCGGTGCGAAT,2.06,3.04,2.32,0.865,2.22,3.76,0.298,5.48,3.61
CAAAGTAGGTCACCGGAAGGTCAAAGTCCGCATG,5.78,8.47,7.72,1.72,7.28,4.35,2.03,6.18,3.66
CGCACTAGGTCAAAGGACAGTGAAAGGCGACGTA,3.01,4.03,4.5,1.95,2.87,2.68,0.793,1.35,0.314
CGAACTAGGTCACCAGGACAGGGAAGAGGTTGGA,3.18,4.35,4.97,1.23,2.96,3.26,1.9,1.91,0.549
CTATGTAGGTTAAGGGGGTCATTAAGTTTGAAAG,3.65,4.97,3.44,2.43,5.43,3.79,2.03,7.64,6.07
ACTAGTTGGTCAGCTGAGGTCACACAAAATTCGG,4.3,4.32,4.78,1.52,4.23,5.01,5.35,4.79,3.83
CGAACTAGGTCAAAGGCCAGTGAAAGGCGACGTA,3.16,4.37,4.81,1.49,3.62,2.42,0.00822,1.74,-0.206
CGTCGGAGGACAACAGGAGGTCAGAGCTGCCAGA,3.63,3.83,3.69,0.531,2.26,2.98,1.12,2.05,1.79
CCAAGTAGGTTACGAGGGGGCATTCAGTGCGAAT,2.46,3.53,3.14,1.89,2.52,3.6,0.736,5.54,3.82
CTATGTAGGTTAAGGGGGTCACTCAGTTTGAAAG,3.95,5.13,3.79,1.85,5.58,3.79,2.06,7.21,5.29
CCGAGTAGATTACGAGGGGGCATTCAGTGCGAAT,1.12,1.31,0.84,1.36,0.919,1.85,-0.0543,3.48,3.03
CCGAGTACGTTACGAGGGGGCATTCAGTGCGAAT,1.5,1.85,1.41,3.95,1.17,2.36,0.395,4.15,4.78
TAGCCTAGGTGATTGGGCCAGTATAGTACGCATC,-0.159,-0.276,-0.119,-0.669,-0.198,-0.224,-0.512,-0.57,-0.67
ATCTCTAGGTCAAAGTTCAGTGAATCCCGAGGAT,4.18,6.01,5.62,2.65,6.97,3.76,1.76,4.4,3.19
GCATACGGGTCAAAGGTTATAGCATGAATAGAAT,3.26,6.95,4.87,2.46,9.53,3.81,-0.445,5.37,1.56
ATATGTAGGTTACATCCGAGTCATTCAGGCTATG,0.405,0.915,1.04,0.858,1.04,0.785,0.511,0.386,0.236

Sequence,PBM binding z-score [1],PBM binding z-score [2],PBM binding z-score [3],PBM binding z-score [4],PBM binding z-score [5],PBM binding z-score [6],PBM binding z-score [7],PBM binding z-score [8],PBM binding z-score [9]
CGAACTAGGTCAAAGGATAGTGAAAGGCGACGTA,2.35,3.47,4.16,1.28,2.85,2.22,0.17,1.12,0.124
TCGAGTCGGTTACGGGGGCATTCAGGGATGAAGA,1.57,2.4,1.77,1.16,1.5,3.45,0.955,2.73,2.23
CGTCAAAGTTCAAGTTAACGTAACAGAAAGCAGC,4.24,5.84,6.77,4.89,5.38,2.3,-0.142,4.32,4.05
CTATGTAGGTTAAGGGGGTCATTCATTTTGAAAG,3.81,4.91,3.98,2.28,5.74,3.64,1.93,7.08,5.01
CCGAGTAGGTTACGAGGGGGCATTCAATGCGAAT,1.91,3.12,2.47,1.05,2.2,3.78,0.33,4.88,2.09
CCGAGTCGGTTACGAGGGGGCATTCAGTGCGAAT,1.4,1.66,1.41,0.587,0.76,2.35,0.015,3.65,3.2
CAATCTAGGTCACGAAAGGTCAAAGTCGAATGAC,5.85,8.09,8.64,2.58,8.63,5.02,3.08,6.99,3.66
CCGAGTAGGTTTCGAGGGGGCATTCAGTGCGAAT,1.58,1.89,1.17,1.67,1.19,2.37,0.874,3.65,3.52
CCGAGTAAGTTACGAGGGGGCATTCAGTGCGAAT,1.29,1.47,0.902,1.57,1.31,2.32,0.139,3.83,2.59
CGAACTCGGTCACCAGGACAGTGAAGAGGTTGGA,1.97,2.47,3.48,0.319,1.01,1.86,0.326,1.87,0.21
ATATGTAGGTTAGGGTCATTCACAAAGTAGGGAA,3.69,3.98,3.1,2.7,5.07,4.38,2.96,4.61,3.86
CGAACTAGGTCACCTGGACAGTGAAGAGGTTGGA,3.36,4.43,5.32,1.49,3.36,3.1,1.2,2.34,0.466
CTATGTAGGTTAAGGGGGGCATTCAGTTTGAAAG,2.88,3.52,2.84,2.58,2.76,3.12,2.39,6.21,4.81
AGCTCTAGGTAAAAGTTCAGTGAATCCCGAGGAT,2.44,1.57,1.62,0.637,1.46,1.14,0.029,0.974,1.69
CCTACTGGGCAAAAAAGGTCATTGATGCCGATAA,4.17,4.03,4.11,0.33,4.81,3.57,0.0156,4.36,2.05
CAAACTAGGTCACGAAAGGTCAAAGTTGAATGAC,6.02,8.01,8.58,2.59,8.85,5.01,2.88,6.81,3.89
TCTCGGAGGACACGAAAGGTCAGAACTCGACATC,4.38,4.56,5.19,0.955,3.93,3.46,1.48,3.19,1.29
CGCCCAAGGTCAGCAGGTCAGTGAAAGCGACGTG,4.99,6.47,6.63,2.48,5.3,3.63,2.02,3.83,1.38
CGAACTAGGTCAAAGGACTGTGAAAGGCGACGTA,2.43,3.69,4.11,1.71,2.93,2.19,-0.114,1.14,-0.0761
TAGCCTCGGTCATTGGGCCAGTATAGTACGCATC,1.53,1.54,2.62,-0.363,0.223,0.029,-0.772,-0.539,-0.289
CGTCCAAGGTCAAGGGCAGTGAAAGAGACTCGAA,4.22,5.8,6.3,3.02,5,3.87,2.22,3.68,1.92
CCGACTTGGGCAAAGGTTACCATACTCAGTACGA,1.87,2.04,1.01,0.535,2.45,1.39,-0.0972,0.927,0.0256
CGAACTAGTTCAAAGGACAGTGAAAGGCGACGTA,1.43,1.25,1.73,2.02,0.848,0.426,-0.6,0.0501,0.808
CAAGCTAGGTCAAAGGTCAAAGTCGAGCCAACCA,5.17,9.17,8.1,3.05,10.6,4.96,1.45,6.9,3.39
CCTTACGGGTCAAGGTTATATCACGGGTGGTACG,3.52,4.98,4.79,0.822,5.52,3.11,0.96,3.49,1.54
CCTAGTTGGTCAAGGTCCCACACGCTATAGGTAC,1.27,0.7,1.19,0.446,0.433,0.687,0.94,0.398,0.734
